Screening data from PubChem BioAssay.
Rows were chosen to be rich in hits. Some 2.6% of all compounds tested hit in one or more screens of this group.
Cruzain Triton: blocks cruzain activity in presence of Triton detergent | 0.43% of 200,000 active | P25779 | Potency, µM, inactives show max response, negative = inhibition, actives largely listed as inhibitors | AID 1478 | purified cruzain, Z-FR-AMC fluorescence, 0.01% Triton;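 also: plate controls were neutral wells for no effect and buffer without enzyme for full effect; nearly all actives have a fitted effect of over 40% in size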
Target sequence (P25779 123-467 limits assumed): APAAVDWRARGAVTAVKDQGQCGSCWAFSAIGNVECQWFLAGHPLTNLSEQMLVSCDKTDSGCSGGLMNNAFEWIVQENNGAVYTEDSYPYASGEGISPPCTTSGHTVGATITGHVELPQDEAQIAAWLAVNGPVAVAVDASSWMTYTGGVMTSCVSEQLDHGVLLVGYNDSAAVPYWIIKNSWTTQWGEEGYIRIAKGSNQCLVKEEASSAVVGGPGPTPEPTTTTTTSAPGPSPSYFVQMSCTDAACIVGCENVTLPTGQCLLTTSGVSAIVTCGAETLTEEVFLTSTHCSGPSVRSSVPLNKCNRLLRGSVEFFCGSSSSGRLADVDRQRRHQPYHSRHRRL
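Cysteine protease activity tested under reducing, mildly acidic conditions (100 mM sodium acetate pH 5.5, 5 mM DTT) plus 0.01% Triton X-100. Cruzain 1.5 nM; substrate Z-FR-AMC 2 uM; 15 min compound preincubation at room temperature.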
Cruzain noTriton: blocks cruzain activity in detergent-free assay | P25779 | purified cruzain, Z-FR-AMC fluorescence, no detergent | Potency, µM, without a hit: max response, negative = inhibition, actives largely listed as inhibitors | 2.3% of 200,000 active | AID 1476;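 also: plate controls were enzyme without inhibitor for no effect and buffer without enzyme for full effect; nearly all actives have a fitted effect of over 40% in size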
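Purified cruzain at 1.5 nM, pre-incubated 15 min with compound at room temperature in 100 mM sodium acetate pH 5.5, 5 mM DTT, 0.00005% Triton X-100. Reaction started with 2 uM Z-FR-AMC; AMC fluorescence increase over 60 s gives rate.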
Starred values were filed as active, the others as inactive; ? = inconclusive. Calls follow the shape of the dose curve; as a rule, active = well fitted curve in the direction sought with a large enough effect; inconclusive = small, poorly fitted or top-dose-only effect, or another doubt; inactive = no such curve, though single readings can be large; an effect the other way counts as inactive or inconclusive. Potency is read from the fitted curve at half-maximal effect.

SMILES	Cruzain Triton	Cruzain noTriton
CCOC(=O)C1=C(C)N=C2SC(C)C(=O)N2C1c1ccc(OC(C)=O)c(OCC)c1 (stereo unspecified)	2.2%	?
Cc1cccc(NC(=O)CSc2nnc([C@@H](N)Cc3c[nH]c4ccccc34)o2)c1C	12.6µM*	12.6µM*
Cc1cc(C)cc(-n2nnnc2SCC(=O)Nc2nc(-c3ccc(Cl)cc3)cs2)c1	4.3%	6.31µM*
CC(Sc1cccc2cccc(C(=O)O)c12)C(=O)O (stereo unspecified)	1.3%	2.5%
CC(=O)c1c(C)[nH]c(C(=O)Nc2nc(-c3ccc(Cl)cc3)cs2)c1C	-8.2%	-11.2%
Cc1nnc(N/N=C\c2ccc(-c3ccccc3[N+](=O)[O-])o2)n1N	14.1µM*	12.6µM*
CCC(C)(C)C1CCc2c(sc(N)c2C(N)=O)C1 (stereo unspecified)	-24.8%	?
CCC(=O)Nc1cc(C(=O)OCc2ccc(C(=O)Oc3ccccc3)cc2)ccc1C	-2.4%	12.6µM*
CCCCC(c1nnnn1C1CCCC1)N1CCN(C2CCCCC2)CC1 (stereo unspecified)	3.1%	3.6%
COc1ccc(NS(=O)(=O)c2ccc3oc(SC4CCOC4=O)nc3c2)cc1 (stereo unspecified)	-2.6%	-1.1%
CC(C)C(=O)c1cn(CC(=O)N2CCCc3ccccc32)c2ccccc12	-7.0%	-5.7%
Cc1cccc(NC(=O)C2CCCC2)c1	-0.7%	9.1%
COc1ccc(C2CC(=O)c3c([nH]c(C(=O)OCc4ccccc4)c3C)C2)cc1OC (stereo unspecified)	-2.4%	5.0%
Cc1ccc(OCC(=O)Nc2ccc(N3CCCC3)cc2)cc1C	?	2.51µM*
Cc1ccc(S(=O)(=O)c2cn(Cc3ccc(F)cc3)c3cc(F)c(F)cc3c2=O)cc1	-0.9%	-2.9%
CCOC(=O)CSc1nc2cc(C)ccc2cc1C#N	-4.2%	-3.2%
COc1ccc(/C=C/C(=O)NC(=S)Nc2cc3oc4ccccc4c3cc2OC)cc1	0.9%	2.51µM*
Cn1c(=O)c(C(=O)COC(=O)c2cc(-c3ccccc3)nc3ccccc23)c(N)n(Cc2ccccc2)c1=O	-0.2%	10µM*
COc1ccccc1NC(=O)Cn1c(=O)n(CCc2c[nH]c3ccccc23)c(=O)c2cccnc21	-3.2%	20µM*
Cc1ccc(-n2c(C)cc(/C=C3/C(=O)NC(=O)N(Cc4ccco4)C3=O)c2C)cc1	-5.1%	-9.7%
CCn1c(CCNC(=O)c2ccc(OC)cc2)nnc1SCc1ccc(Cl)cc1Cl	-7.3%	?
O=C(NNC(=O)c1cc(-c2ccccc2)nc2ccccc12)Nc1cccc(Cl)c1	-0.3%	20µM*
COc1ccc(C(=O)Nc2nc(N3C(=O)c4ccccc4C3=O)n(-c3ccccc3)n2)cc1	0.4%	6.8%
O=C(Nc1ccccc1)OC1C2CCC1C(N1CCCCC1)CC2 (stereo unspecified)	6.6%	11.1%
CN(CC(=O)NCc1ccccn1)S(=O)(=O)c1ccccc1	4.6%	4.7%
SMILES	Cruzain Triton	Cruzain noTriton
O=C(N/N=C\c1ccc(OC(=O)c2cccs2)cc1)c1ccc(Cl)cc1	-20.7%	10µM*
CCCC1CCC(C(=O)Nn2cnc3ccccc3c2=O)CC1 (stereo unspecified)	0.6%	15.7%
C=C(C)Cn1c(SCC#N)nc2ccccc2c1=O	1.5%	-10.8%
Cc1ccc(NC(=O)NCc2ccc3c(c2)CCN3C(=O)c2ccccc2)c(Cl)c1	-4.3%	-22.5%
Oc1ccc2ccccc2c1/C=N/Nc1nnc(-c2ncc[nH]2)c2ccccc12	-13.9%	25.1µM*
CN(C)c1ccc(C=NCC2(O)CCOC(C)(C)C2)cc1 (stereo unspecified)	-2.8%	-4.0%
O=C1C2C(C(=O)N1/N=C/c1cc(Br)cc([N+](=O)[O-])c1O)C1C=CC2C12CC2 (stereo unspecified)	-8.1%	7.6%
CC[C@@H]1[C@@H]2Cc3ccc(O)cc3[C@@]1(CC)CCN2C	-0.3%	-3.7%
O=C(Cc1sc(-c2ccccc2Cl)nc1-c1ccccc1)Nc1ccc(F)cc1	5.1%	15.8µM*
CC(C)CC(NC(=O)C1CCCN1C(=O)OC(C)(C)C)C(=O)NCC(N)=O (stereo unspecified)	1.6%	-5.0%
CC(c1ccccc1)N1C(=O)C2C3CCC(C3)C2C1=O (stereo unspecified)	1.4%	-9.2%
COC(=O)c1cccc(C23CC4(C2)[C@H](CN(Cc2ccc(-c5ccccc5)cc2)[C@@H]4c2ccccc2)C3c2ccc(C(F)(F)F)cc2)c1 (stereo partly specified)	-1.9%	25.1µM*
COC(=O)CCC(NC(=O)c1cc(C)oc1C)C(=O)OC (stereo unspecified)	1.2%	11.8%
C[C@@H](NC(=O)/C(C#N)=C/c1ccc(O)c(O)c1)c1ccccc1	-4.6%	7.0%
COc1ccc(C2=NC(C)(C)N(CC(=O)Nc3cccc(C)c3)C2=O)cc1	-4.2%	0.8%
COc1ccc(C(=O)c2c(N)c(-c3nc(-c4ccc(OC)cc4)cs3)c3ccccn23)cc1	-2.4%	?
COc1cc2c(cc1NC(=S)Nc1cccc(C)c1)oc1ccccc12	-2.7%	31.6µM*
Cc1cc(C)nc(N/N=C/C2=C(N3CCOCC3)C(=C\c3ccc(Cl)cc3)/CC2)n1	-9.6%	-20.7%
Cc1ccc(N2CCN(C3=NC(=O)C(Cc4ccccc4)S3)CC2)cc1 (stereo unspecified)	28.2µM*	-4.0%
CCC1CCc2nc3sc(C(=O)Nc4cccc(C(F)(F)F)c4)c(N)c3cc2C1 (stereo unspecified)	-2.7%	-34.1%
COc1ccc(C2c3c(-c4ccccc4O)n[nH]c3C(=O)N2CCc2ccccc2)cc1 (stereo unspecified)	-10.1%	31.6µM*
C=CCNc1nc(N2CCOCC2)nc(N2CCOCC2)n1	0.8%	-10.8%
COc1ccc(NC(=O)Cn2c(=O)n(Cc3ccccc3OC)c(=O)c3cccnc32)cc1Cl	-3.5%	1.4%
Cc1cc2oc(=O)cc(CSc3nnc(C)n3N)c2cc1C(C)C	-13.8%	-10.1%
NC(=S)N/N=C/c1coc2c(ccc3ccccc32)c1=O	?	0.631µM*
SMILES	Cruzain Triton	Cruzain noTriton
CCOC(=O)C1=C(N)n2c(s/c(=C/c3ccccc3)c2=O)=C(C(=O)OCC)C1c1ccccc1 (stereo unspecified)	-1.5%	-9.3%
CC(=NC1CCCCC1)C1=C(O)c2ccccc2C1=O	-9.6%	-21.6%
O=C(Nc1ccc(Cl)cc1)NC1CCCCC1	-1.4%	-2.2%
Cc1ccc(CSc2oc(-c3ccco3)nc2S(=O)(=O)c2ccc(C)cc2)cc1	-8.6%	-11.3%
COc1ccccc1C(=O)Nc1cc2cc(Br)ccc2oc1=O	-1.6%	15.8µM*
COc1ccc(C(=O)n2nc(C)cc2C)cc1Br	2.6%	-6.5%
Nc1nnc(SCC(=O)Nc2ccc(F)c(Cl)c2)n1-c1ccccc1	-8.0%	-0.3%
Cc1ccc(N(CC(=O)N/N=C/c2ccc(OC3CSC3)cc2)S(=O)(=O)c2ccccc2)c(C)c1	-4.9%	15.8µM*
O=C(c1ccco1)N1CCN(C(c2cccs2)c2sc3ncnn3c2O)CC1 (stereo unspecified)	4.5%	-1.1%
COc1ccc(-c2nnc(SCC(=O)Nc3sc4c(c3C#N)CCCC4)n2-c2ccccc2)cc1	-2.8%	?
O=C(Nc1nnc(Cc2c[nH]c3ccccc23)s1)c1ccc(Cl)cc1Cl	-8.3%	25.1µM*
NC(=O)C1CCN(C(=O)CSCc2ccccc2Cl)CC1	4.2%	-10.0%
Cc1cccc(NC(=O)C2CCN(S(=O)(=O)c3ccc4[nH]c5c(c4c3)CCCCC5)CC2)c1	0.9%	12.6µM*
O=S(=O)(c1ccccc1)N1CCN(c2nc3ccccc3s2)CC1	4.3%	-3.9%
Cn1cccc1CC(=O)NNC(=S)Nc1ccc(Cl)cc1Cl	1.1%	3.2%
COc1ccccc1N1CCN(S(=O)(=O)c2c(C)sc3ncn(CC(=O)Nc4cccc(Cl)c4)c(=O)c23)CC1	-4.0%	-9.1%
O=C(NNc1nc(-c2ccccc2)c2cc(Br)ccc2n1)c1ccc(S(=O)(=O)N2CCOCC2)cc1	-1.8%	-2.8%
C[C@H](NC(=O)c1ccccc1Cl)C(=O)OC(C(=O)Nc1cc(C(F)(F)F)ccc1Cl)c1ccccc1 (stereo partly specified)	?	-29.6%
CCN(CC)C(=O)Cn1cnc2sc(C(=O)N3CCN(c4ccc(OC)cc4)CC3)c(C)c2c1=O	0.2%	29.8%
Cc1nn(-c2ccccc2)c(C)c1NC(=O)COc1ccc(C#N)cc1	-1.2%	15.9%
COC(=O)c1c(NC(=O)c2c(C)noc2C)sc2c1CCCCCC2	5.4%	-3.9%
S=C(c1ccc(-c2cccc(Cl)c2)o1)N1CCOCC1	-24.6%	-14.2%
